PubChem BioAssay (NCI)
The panel holds about 83,000 compounds, 20% with a hit somewhere; the sample as a whole holds those more often.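 Assay: single dose, 48 h. Readout: percent growth (0 = no net growth; negative = cell death). Active: <10.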 A number with no mark means an inactive call. The source made the active and inactive calls.

tested on: MCF7 breast; test: NCI-60 one-dose screen, 48 h (100 = growth as untreated, 0 = no growth, -100 = all killed); conditions: 10 µM unless noted

Row | Structure (SMILES) | growth
1 | CCOC(=O)N1CCN(CCCCOc2ccc(C(C)(C)CC)cc2)CC1 | 103%
2 | COC1=C(Br)C(=O)C(OC)=C(Br)C1=O | 83%
3 | Cc1cc(C)nc(NC(N)=NCCc2ccccc2)n1 | 17.3%
4 | Cc1nn(-c2ccc(Cl)cc2)c(=O)n1CCn1cnc2ccccc21 | 95.5%
5 | Brc1ccc(Cn2nnnc2-c2ccn(-c3ccccc3)n2)cc1 | 77.7%
6 | O=C1C=C(C(O)c2ccc(O)cc2)C(=O)c2ccccc21 (stereo not drawn) | 94.1%
7 | CCCC(=O)N1CCCCC1CC (stereo not drawn) | 103%
8 | O=[N+]([O-])c1ccc(/C=N\Nc2ccccc2)cc1 | 75.1%
9 | Nc1nc(N)c2nc3c(nc2n1)CCCCCCCCCC3 | 46.2%
10 | NC(=O)[C@@H]1CC2CCC1C2 (stereo partly drawn) | 103%
11 | C[N+](C)(CCCCCC[N+](C)(C)C1c2ccccc2-c2ccccc21)C1c2ccccc2-c2ccccc21 | 103%
12 | O=C(c1ccccc1)C(CN1CCOCC1)c1ccccc1 (stereo not drawn) | 1.11% (active)
13 | COCCNC1=C(Cl)C(=O)c2ccccc2C1=O | 81.3%
14 | CC(C)(C)CC(C)(C)c1ccc(OCCOCC[N+](C)(C)CC(=O)[O-])cc1 | 105%
15 | O=C(N/N=C\c1c(O)ccc2ccccc12)C1CC1 | 31.1%
16 | COc1cc2nc(Cl)nc(Nc3cccc(C(=O)/C=C/c4ccc(F)cc4)c3)c2cc1OC | 23.8%
17 | O=[N+]([O-])c1cccc(/C=N\Nc2ccccc2)c1 | 64.5%
18 | Oc1ccccc1/C=N\NC(=S)Nc1ccc(F)cc1 | 16.9%
19 | O=C(/C(=C(\C(=O)c1ccccc1)c1ccccc1)c1ccccc1)c1ccccc1 | 42.6%

Row | Structure (SMILES) | growth
20 | Nc1c(Cl)cc(N=Nc2ccccc2)cc1Cl | 19.7%
21 | Oc1cccc2oc(=S)[nH]c12 | 101%
22 | O=C(/C=C\c1ccc2c(c1)OCO2)/C=C/c1ccc2c(c1)OCO2 | 13.2%
23 | O=C(O)c1cccc2c1Cc1cc([N+](=O)[O-])ccc1-2 | 102%
24 | Cn1cc(-c2csc(-c3cn(CCCN4CCCCC4)c4ccc(Br)cc34)n2)c2cccnc21 | -64.6% (active)
25 | O=C(O)c1cccc2c1C(=O)N(c1ccc3c(c1)Cc1ccccc1-3)C2=O | 93.9%
26 | CN(C)c1ccc(N)c2ccccc12 | -70.1% (active)
27 | Cc1ccc2c(c1)c1nc3cc(C)c(C)cc3nc1n2CCN(C)C | -6.81% (active)
28 | O=[N+]([O-])c1ccc(N/N=C(\C(=N/Nc2ccc([N+](=O)[O-])cc2[N+](=O)[O-])c2ccccc2)c2ccccc2)c([N+](=O)[O-])c1 | 96.3%
29 | OCC12CCCC(CO)(COC1)C2O (stereo not drawn) | 106%
30 | O=C1C=Cc2ncccc2C1=O | 12.5%
31 | O=C(NC1=CC(=O)c2ccccc2C1=O)c1ccccc1 | 14.3%
32 | COc1c(N)c2c(c([N+](=O)[O-])c1OC)C(=O)OC2 | 100%
33 | CC1c2ccccc2N(S(=O)(=O)c2ccccc2)C1C (stereo not drawn) | 78.5%
34 | COc1ccc(/C=C/C(=O)c2ccc([N+](=O)[O-])cc2)cc1 | 96%
35 | c1ccc(C2Cc3ccccc3C2=NC2CCCCC2)cc1 (stereo not drawn) | 86.1%
36 | O=C(CI)Nc1ccc(O)c2ccccc12 | 0.823% (active)
37 | [B-][N+](CC)(CC)c1ccccc1 | 95.9%
38 | CC(C)(C)c1ccc(OCCCCCCCN2CCNCC2)cc1 | -20.1% (active)
